Screening results (PubChem BioAssay)
Shn3 3UTR inh = Schnurri-3 reporter inhibition in Clone20 osteoblasts. Clone20 osteoblast Shn3 3'UTR firefly luciferase, 24 h. AID 588674. actives 0.52% (n = 360,000). inhibition, % at 12.5 µM;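 active = mean inhibition of at least 75% with every replicate also reaching 75%; inconclusive = mean inhibition at least 75% but some replicate below; inactive = mean inhibition below 75%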
Peg3 promoter = Peg3 promoter activity inhibition | HeLa PEG-Prom luciferase reporter, luminescence, overnight | inhibition, % at 20 µM | actives 1.7% (n = 360,000);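 active = inhibition of at least 50% at 20 µM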
CF NFkB inh = inhibitors of cystic fibrosis induced NF-kB; KKLEB NF-kB-GFP reporter, PAF-induced, GFP fluorescence overnight; inhibition, % at 5 µM; actives 0.86% (n = 360,000);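 active = at least 50% inhibition at 5 µM, scaled per plate between neutral and stimulator controls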;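 note: PAF is a Pseudomonas aeruginosa culture filtrate used as stimulus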
HIF-2a inh = inhibitors of HIF-2a; 786-0 RCC cells HIF-2a reporter, luciferase luminescence, overnight; inhibition, % at 18.8 µM; actives 0.72% (n = 360,000);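 active = inhibition of the luminescence signal of 40% or more relative to plate controls, in a single-dose primary screen at 18.75 µM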
MITF TRPM1 inh = MITF TRPM1 promoter inhibition in SK-MEL-5 cells. SK-MEL-5 TRPM1 promoter luciferase, 24 h. inhibition, % at 12.5 µM. actives 0.83% (n = 330,000);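 active = mean inhibition across replicates of 60% or more, whatever share of single replicates reaches that level; inconclusive = some that reach 60%, reason not given; inactive = mean inhibition across replicates below 60%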
KKLEB cytotox = counter-screen for CF NF-kB inhibitors: cytotoxicity | activity change (cytotoxicity), % at 5 µM | KKLEB CF airway cells viability, ATPlite luminescence, overnight; hits give low values; cells stimulated with P. aeruginosa culture filtrate | actives 0.36% (n = 360,000);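 active = corrected activity change at or below -50% at 5 µM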
CF NFkB inh conf = CF NF-kB inhibition confirmation, single concentration. KKLEB CF airway cells, PAF-induced NF-kB-GFP fluorescence, overnight. shares compounds with CF NFkB inh. inhibition, % at 5 µM. actives 64% (n = 1,300); in the data active = inhibition above about 40%;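 note: stimulus PAF is a Pseudomonas aeruginosa filtrate and not platelet activating factor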
Mdm2-MdmX confirm = Mdm2/MdmX (human) interaction inhibition, confirmed | actives 99% (n = 740) | SaOS-2 split-luciferase Mdm2/MdmX complementation, luminescence | inhibition, % at 8 µM | shares compounds with HIF-2a inh | AID 504601;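 active = mean inhibition of the luminescence signal across two replicates at or above 26 percent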
Target sequence (O15151 whole entry, looked up): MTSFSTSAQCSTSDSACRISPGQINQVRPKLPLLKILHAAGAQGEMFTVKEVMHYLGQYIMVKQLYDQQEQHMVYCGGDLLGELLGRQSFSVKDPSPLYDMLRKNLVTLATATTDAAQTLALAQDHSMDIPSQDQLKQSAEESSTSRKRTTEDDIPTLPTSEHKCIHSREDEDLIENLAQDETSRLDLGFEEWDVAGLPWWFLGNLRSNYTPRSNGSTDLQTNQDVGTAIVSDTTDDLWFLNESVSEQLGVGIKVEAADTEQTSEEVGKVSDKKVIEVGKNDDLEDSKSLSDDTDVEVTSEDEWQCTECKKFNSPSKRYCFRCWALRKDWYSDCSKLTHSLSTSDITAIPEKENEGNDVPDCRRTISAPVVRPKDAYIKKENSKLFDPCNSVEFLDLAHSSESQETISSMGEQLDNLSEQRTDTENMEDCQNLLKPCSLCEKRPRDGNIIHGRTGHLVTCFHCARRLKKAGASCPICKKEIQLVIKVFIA
Target sequence (Q00987 whole entry, looked up): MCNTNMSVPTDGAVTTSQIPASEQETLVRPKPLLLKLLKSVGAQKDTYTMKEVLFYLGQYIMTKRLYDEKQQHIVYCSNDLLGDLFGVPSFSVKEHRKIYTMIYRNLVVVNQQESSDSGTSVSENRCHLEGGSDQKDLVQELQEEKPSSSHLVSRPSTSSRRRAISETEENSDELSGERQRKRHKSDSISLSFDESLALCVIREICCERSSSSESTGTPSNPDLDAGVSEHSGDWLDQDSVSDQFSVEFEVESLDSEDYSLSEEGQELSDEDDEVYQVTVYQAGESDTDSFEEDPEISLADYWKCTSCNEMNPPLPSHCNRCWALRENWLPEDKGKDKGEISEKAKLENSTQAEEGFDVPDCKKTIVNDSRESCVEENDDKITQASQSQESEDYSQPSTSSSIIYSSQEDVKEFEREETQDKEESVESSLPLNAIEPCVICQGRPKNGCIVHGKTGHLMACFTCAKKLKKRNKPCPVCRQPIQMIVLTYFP
HIF-2a conf = HIF-2a inhibition, single concentration confirmation | shares compounds with HIF-2a inh | 786-0 RCC cells, HIF-2a luciferase reporter luminescence, overnight | inhibition, % at 18.8 µM | actives 56% (n = 1,800);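 active = mean inhibition across four replicates of at least 40 percent at the single tested concentration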
HIF-1a cs = inhibits HIF-1a reporter, a counter-screen for HIF-2a inhibitors; AID 651589; inhibition, % at 18.8 µM; shares compounds with HIF-2a inh; actives 72% (n = 1,800); MiaPaCa-2 HIF-1a luciferase reporter, desferoxamine, overnight;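 active = mean inhibition of the reporter signal across four replicates at the single tested dose of 50% or more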
Numbers stand for hits; i = inactive; ? = inconclusive; nt = no result given. In the library only some 2.8% were active in any assay of this set; here they are far more common.

SMILES	Shn3 3UTR inh	Peg3 promoter	CF NFkB inh	HIF-2a inh	MITF TRPM1 inh	KKLEB cytotox	HIF-2a conf	HIF-1a cs	others
CC(=NCc1ccc2c(c1)OCO2)c1c(O)n(-c2ccc(C)cc2)c(=O)[nH]c1=O	i	i	i	i	i	i	nt	nt
COc1ccc(-n2nnnc2C(c2cccs2)N2CCC(n3c(=O)[nH]c4ccccc43)CC2)cc1 (stereo not drawn)	i	71	79	i	nt	i	nt	nt	CF NFkB inh conf=97
CCCc1c(C)nc(SCC(=O)C(C)(C)C)nc1OC(=O)N(C)C	i	i	i	i	i	i	nt	nt
C=C1C(=O)OC2CC3(C)OC3CCC(C)=CC(OC(C)=O)C12 (stereo not drawn)	i	95	91	i	70	i	nt	nt	CF NFkB inh conf=89
CCC(C)n1c(O)c(C=NCC2CCCO2)c(=O)[nH]c1=S (stereo not drawn)	i	i	i	i	i	i	nt	nt
COc1cc2c(c(OC)c1OC)-c1ccc(O)cc1C(NC(C)=O)CC2 (stereo not drawn)	i	i	67	i	61	i	nt	nt	CF NFkB inh conf=88
COc1cccc(-n2c(O)c(C=NCCN3CCNCC3)c(=O)[nH]c2=S)c1	i	i	i	i	i	i	nt	nt
CC1OC(OC2C=C3CCC4C(CCC5(C)C(c6ccc(=O)oc6)CCC45O)C3(C)CC2)C(O)C(OC2OC(CO)C(O)C(O)C2O)C1O (stereo not drawn)	i	98	95	70	72	-62	i	105
CC12CC[C@H]3[C@@H](CCC4(O)C[C@H](O)CCC34/C=N/NC(=O)c3ccccc3F)C1(O)CCC2C1=CC(=O)OC1 (stereo partly drawn)	nt	i	i	i	i	i	nt	nt
C=C1C(=O)OC2CC3(C)OC3C3OC3C3=CC(OC3=O)C12 (stereo not drawn)	94	96	88	61	nt	i	68	i	CF NFkB inh conf=61
OC(CNCCc1c[nH]c2ccccc12)c1ccccc1 (stereo not drawn)	i	i	i	i	i	i	nt	nt
CC(=O)OCC12CC(OC(=O)CC(C)C)C(C)=CC1OC1C(O)C(OC(C)=O)C2(C)C12CO2 (stereo not drawn)	93	97	93	82	87	-63	79	102
COc1ccc(C[C@H]2NC[C@H](O)[C@H]2OC(C)=O)cc1	94	94	88	91	83	i	nt	nt	CF NFkB inh conf=116
C=CCn1c(O)c(C(CC)=Nc2cccc(C(=O)O)c2)c(=O)[nH]c1=O	i	i	i	i	i	i	nt	nt
O=C1C=CC(=O)C2C1C1(Cl)C(Cl)=C(Cl)C2(Cl)C1(Cl)Cl (stereo not drawn)	i	65.4	54.3	i	i	i	nt	nt	CF NFkB inh conf=i
N#CC1c2ccccc2-n2nncc2CN1Cc1cc(Cl)cc(Cl)c1 (stereo not drawn)	i	96	90	93	97	i	98	107	CF NFkB inh conf=116
CCC(=O)c1cn(Cc2ccc(C#N)cc2)c2ccccc12	i	i	i	i	i	i	nt	nt
C[C@H]1CCCC(=O)CCC/C=C/c2cc(O)cc(O)c2C(=O)O1	i	i	51.4	i	i	i	nt	nt	CF NFkB inh conf=58.2
CCCCn1nnnc1C(c1cccs1)N1CCC2(CC1)C(=O)NCN2c1ccccc1 (stereo not drawn)	i	i	i	i	nt	i	nt	nt
C[n+]1c(-c2ccccc2)sc2ccccc21	i	i	i	i	i	i	nt	nt
CCCCCn1c(=O)c(C(=O)NCc2ccncc2)c(O)c2ccccc21	i	i	i	46	i	i	i	i
COCCCNP1(=O)OCC(C)([N+](=O)[O-])CO1 (stereo not drawn)	i	i	i	i	i	i	nt	nt
CN1C(=O)NC(=O)C2(CCCC2)C1=O	i	i	i	i	i	i	nt	nt
Cc1nc(SCc2c(Cl)cccc2Cl)nc(OC(=O)N(C)C)c1C	i	i	i	i	i	i	nt	nt
Cc1c(N=Nc2c(O)n(Cc3ccccc3)c(=O)[nH]c2=O)c(=O)n(-c2ccccc2)n1C	i	i	i	i	i	i	nt	nt
SMILES	Shn3 3UTR inh	Peg3 promoter	CF NFkB inh	HIF-2a inh	MITF TRPM1 inh	KKLEB cytotox	HIF-2a conf	HIF-1a cs	others
CCC(=NCc1cccnc1)c1c(O)n(-c2ccc(Cl)cc2)c(=O)[nH]c1=O	i	i	i	i	i	i	nt	nt
COc1ccc(-n2nnnc2C(CCc2ccccc2)N2CCC(n3c(=O)[nH]c4ccccc43)CC2)cc1 (stereo not drawn)	i	98.8	75.0	i	nt	i	nt	nt	CF NFkB inh conf=88.2
O=C1/C(=C/c2ccccc2)C[C@@]2(O)[C@H]3Cc4ccc(O)c5c4[C@@]2(CCN3CC2CC2)C1O5 (stereo partly drawn)	95	100	76	95	109	i	nt	nt	Mdm2-MdmX confirm=103
O=[N+]([O-])c1ccc(C[n+]2c(-c3ccccc3)cc(-c3ccccc3)cc2-c2ccccc2)cc1	i	i	i	i	i	i	nt	nt
CC12CC[C@H]3[C@@H](CCC4(O)C[C@H](O)CCC34/C=N/NC(=O)c3ccc(O)cc3)C1(O)CCC2C1=CC(=O)OC1 (stereo partly drawn)	nt	i	i	i	i	i	nt	nt
C=CCn1c(O)c(C(CC)=NCCc2c[nH]c3ccccc23)c(=O)[nH]c1=O	i	i	i	i	i	i	nt	nt
CCCCn1nnnc1C(CCc1ccccc1)N1CCC(n2c(=O)[nH]c3ccccc32)CC1 (stereo not drawn)	i	81.9	88.0	i	nt	i	nt	nt	CF NFkB inh conf=73.9
COC(=O)[C@@H]1[C@@H](C(=O)OC)C2(c3ccccc3-c3ccccc32)N(c2ccc(Cl)cc2)N1C#N	i	107	92	94	93	-75	92	106
COc1cc2c(c(OC)c1O)-c1ccc(OC)c(=O)cc1C(NC(=O)C(F)(F)F)CC2 (stereo not drawn)	i	i	51.0	i	i	i	nt	nt	CF NFkB inh conf=87.4
COc1cc(C2c3cc4c(cc3CC3COC(=O)C32)OCO4)cc(OC)c1O (stereo not drawn)	i	i	54	i	i	i	nt	nt	CF NFkB inh conf=71
COc1cccc(C2CCN(C)C2)c1 (stereo not drawn)	i	i	i	i	nt	i	nt	nt
Cc1nc2cc(-c3ccc(Cl)cc3)nn2c(C)c1CCC(=O)N1CCC2(CC1)OCCO2	i	i	i	81	?	i	89	68
